From PubChem BioAssay come the findings set out here.

A short description of test [1]: antimalarial activity against Dd2 strain (AID 2302;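 active = growth inhibition above 50% at the single 2 µM test dose, taken to imply half-maximal potency below 2 µM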;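 also: 0% = DMSO untreated growth and 100% = chloroquine plus artemisinin killed control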). The following applies: P. falciparum Dd2 in RBCs, LDH growth readout, 72 h; at 2 µM; stronger effect = higher value.
Test [2] in a line: HepG2 cytotoxicity, primary screen, cytotoxicity control for P. falciparum antimalarial project, cell-based, ATP luminescence (AID 2303;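 active = inhibition above 50%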;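 also: 0% = DMSO wells and 100% = digitonin-killed cells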). The following applies: HepG2 viability, 24-48 h, at 10 µM, stronger effect = higher value.
In test [3] the target is L-lactate dehydrogenase (Plasmodium falciparum (isolate CDC / Honduras)) (UniProt Q27743). Put plainly: PfLDH activity inhibition – cell lysate, 3D7 strain, counter-screen for P. falciparum growth inhibition project (AID 2304).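 Also: 0% = vehicle and 100% = reference inhibitor.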 The following applies: P. falciparum 3D7 crude extract, LDH APAD/NBT absorbance; at 2 µM; stronger effect = higher value. In general terms: A counterscreen serves to expose hits that act by an unwanted route or on another target.

Test [4] is described as follows: inhibition of 3D7 malaria parasite growth – strain 3D7 (AID 2306).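 Also: 0% = DMSO wells and 100% = chloroquine plus artemisinin control wells.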 The note with it: P. falciparum 3D7 erythrocytic growth, LDH absorbance, 72 h; at 2 µM; stronger effect = higher value.
Test [5] has as its target Calcium-dependent protein kinase 1 (Plasmodium falciparum (isolate 3D7)) (UniProt P62344). In words: PfCDPK1 kinase inhibitors, biochemical, TCAMS library (AID 1159585; cut-off not given, nearly all actives have IC50 up to about 0.98 µM;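 also: inhibitors leave more ATP so luminescence rises with inhibition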). The following applies: recombinant PfCDPK1, Kinase-Glo ATP depletion luminescence. Background: Kinase-Glo reads ATP consumption through a luciferase reaction.
The target of test [6] is Plasmodium falciparum protein kinase 6 (PK6, PF3D7_1337100) (UniProt Q8IDW1). In words: PfPK6 kinase inhibitors, biochemical, TCAMS library (AID 1159586). The note with it: recombinant PfPK6, Kinase-Glo ATP depletion luminescence.
Test [7] deals with Protein kinase 7 (PK7), Plasmodium falciparum 3D7 (PF3D7_0213400) (UniProt Q7YTF7). In words: inhibition of Plasmodium PK7 catalytic activity – biochemical, TCAMS antimalarial set, Kinase-Glo luminescence (AID 1159587). The note with it: recombinant PfPK7, Kinase-Glo ATP depletion luminescence.
The target of test [8] is Calcium-dependent protein kinase 4 (Plasmodium falciparum (isolate 3D7)) (UniProt Q8IBS5). Put plainly: PfCDPK4 kinase inhibitors, biochemical, TCAMS library (AID 1159588; cut-off not given, nearly all actives have IC50 up to about 0.91 µM). The following applies: recombinant PfCDPK4, Kinase-Glo ATP depletion luminescence.

Structures are written as SMILES. Values without a mark were called inactive. For part of these data: Potency and affinity values are given separately. Activity calls are given as the source filed them. Unless noted, no rule for the calls is given here.

Sequence of Calcium-dependent protein kinase 4 (Plasmodium falciparum (isolate 3D7)) (Q8IBS5 whole entry, looked up): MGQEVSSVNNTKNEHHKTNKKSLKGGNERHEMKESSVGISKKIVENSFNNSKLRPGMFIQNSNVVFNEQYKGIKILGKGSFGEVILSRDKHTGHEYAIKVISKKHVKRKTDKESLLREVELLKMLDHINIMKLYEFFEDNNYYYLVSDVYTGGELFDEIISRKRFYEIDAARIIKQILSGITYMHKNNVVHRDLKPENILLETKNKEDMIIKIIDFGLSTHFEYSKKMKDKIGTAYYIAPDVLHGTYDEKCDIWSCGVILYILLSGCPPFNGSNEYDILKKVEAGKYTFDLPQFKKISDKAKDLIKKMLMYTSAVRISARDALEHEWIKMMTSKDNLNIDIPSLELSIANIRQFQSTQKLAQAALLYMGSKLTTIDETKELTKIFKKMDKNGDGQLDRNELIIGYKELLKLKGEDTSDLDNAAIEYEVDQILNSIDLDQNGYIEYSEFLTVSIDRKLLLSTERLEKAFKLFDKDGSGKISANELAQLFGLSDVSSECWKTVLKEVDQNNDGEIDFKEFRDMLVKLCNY
Sequence of Protein kinase 7 (PK7), Plasmodium falciparum 3D7 (PF3D7_0213400) (Q7YTF7 1-343): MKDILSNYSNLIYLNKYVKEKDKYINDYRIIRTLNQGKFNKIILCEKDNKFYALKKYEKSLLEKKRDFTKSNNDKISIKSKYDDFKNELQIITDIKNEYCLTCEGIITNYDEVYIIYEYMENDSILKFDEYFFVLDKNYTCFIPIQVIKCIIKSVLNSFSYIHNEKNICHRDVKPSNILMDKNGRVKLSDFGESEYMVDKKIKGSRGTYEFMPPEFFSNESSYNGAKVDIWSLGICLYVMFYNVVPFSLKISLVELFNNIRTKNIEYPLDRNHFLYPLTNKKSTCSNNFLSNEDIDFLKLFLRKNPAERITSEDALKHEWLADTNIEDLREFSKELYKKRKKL
Sequence of L-lactate dehydrogenase (Plasmodium falciparum (isolate CDC / Honduras)) (Q27743 whole entry, looked up): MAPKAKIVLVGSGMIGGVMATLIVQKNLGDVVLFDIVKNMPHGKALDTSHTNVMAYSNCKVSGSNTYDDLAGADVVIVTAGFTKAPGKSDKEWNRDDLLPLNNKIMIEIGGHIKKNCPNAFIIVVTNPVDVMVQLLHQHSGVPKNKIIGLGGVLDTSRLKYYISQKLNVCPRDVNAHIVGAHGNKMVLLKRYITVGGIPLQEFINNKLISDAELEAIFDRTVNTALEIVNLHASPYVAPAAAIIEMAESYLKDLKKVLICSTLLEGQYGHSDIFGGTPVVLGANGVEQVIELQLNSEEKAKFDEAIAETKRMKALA
Sequence of Calcium-dependent protein kinase 1 (Plasmodium falciparum (isolate 3D7)) (P62344 whole entry, looked up): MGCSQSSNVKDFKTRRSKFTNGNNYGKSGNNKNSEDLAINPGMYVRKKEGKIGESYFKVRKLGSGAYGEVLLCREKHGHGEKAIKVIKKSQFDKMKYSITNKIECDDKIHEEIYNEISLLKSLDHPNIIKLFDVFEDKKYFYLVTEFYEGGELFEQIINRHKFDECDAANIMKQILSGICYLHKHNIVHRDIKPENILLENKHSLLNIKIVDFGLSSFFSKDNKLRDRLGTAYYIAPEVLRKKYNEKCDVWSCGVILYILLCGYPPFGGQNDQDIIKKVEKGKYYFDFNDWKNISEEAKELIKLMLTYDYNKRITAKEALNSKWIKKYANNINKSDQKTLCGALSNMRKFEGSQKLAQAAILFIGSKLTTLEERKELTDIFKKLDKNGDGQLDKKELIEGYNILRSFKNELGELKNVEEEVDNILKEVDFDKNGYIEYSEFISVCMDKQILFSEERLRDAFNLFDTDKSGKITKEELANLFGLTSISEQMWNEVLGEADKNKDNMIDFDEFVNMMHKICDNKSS
Sequence of Plasmodium falciparum protein kinase 6 (PK6, PF3D7_1337100) (Q8IDW1 1-305): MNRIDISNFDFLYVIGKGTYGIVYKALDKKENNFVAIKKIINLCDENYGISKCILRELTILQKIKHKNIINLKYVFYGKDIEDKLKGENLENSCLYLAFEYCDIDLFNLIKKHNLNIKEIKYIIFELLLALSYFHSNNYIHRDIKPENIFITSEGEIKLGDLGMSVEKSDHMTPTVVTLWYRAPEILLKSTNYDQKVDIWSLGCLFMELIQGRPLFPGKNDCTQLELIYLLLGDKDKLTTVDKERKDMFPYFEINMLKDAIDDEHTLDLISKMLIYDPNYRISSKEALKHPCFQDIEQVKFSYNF

In the case of `O=C(NCc1cccc(C(F)(F)F)c1)[C@@H]1CCCN1C(=O)c1ccc(O)c(-c2ccc(Cl)c(Cl)c2)c1`, the values for the growth inhibition in test [1] and in test [4] were 97% (active) and 99% (active), respectively. For the same compound, the inhibition in test [2] was -3%; in test [3] it was 2%. The result in test [5], in test [6], in test [7] and in test [8] was inactive.
Take `CCN1CCN(CC(O)CNC(=O)Nc2ccc(Cl)cc2)CC1` (centres undefined): the growth inhibition is 99% (active) in test [1] and 100% (active) in test [4]. For the same compound, the results for the inhibition in test [2] and in test [3] were 29% and 3%, respectively. Further, the result in test [5], in test [6], in test [7] and in test [8] was inactive.
As to `O=C(c1ccc(Cl)cc1)C1CCN(CCCOc2ccc3c(c2)CCNCC3)CC1`, the growth inhibition in test [1] was 23%; in test [4], 93% (active). Also, the inhibition in test [2] was 78% (active); in test [3] it was -2%. In addition, the outcome in test [5], in test [6], in test [7] and in test [8] was inactive.

Broadly, the inhibition is the drop in the measured response relative to a control, in per cent.
